PrP UTR inh: suppresses PrP 5' UTR mRNA reporter expression; cell-based PrP 5' UTR mRNA reporter, plate reader; inhibition, % (concentration not given with the values); actives 0.35% (n = 340,000); AID 488862; in the data active = inhibition above about 52%; note: 0 = median of the neutral control wells
Rv3671c inh: Rv3671c (M. tuberculosis) protease inhibition. inhibition, % at 5.96 µM. P9WHR9. actives 0.048% (n = 320,000). AID 2606; in the data active = inhibition above about 38%;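 note: extracellular domain of Rv3671c used as enzyme; 0% = enzyme with DMSO and 100% = no enzyme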
UGM FP inh: Mtb UDP-galactopyranose mutase inhibition; purified UGM, fluorescence polarization probe displacement; inhibition, % at 10 µM; actives 0.06% (n = 320,000); in the data active = inhibition above about 10%, passing the limit was not always enough; inconclusive = no clear call, values can overlap the other calls
Target sequence (P9WIQ1 whole entry, looked up): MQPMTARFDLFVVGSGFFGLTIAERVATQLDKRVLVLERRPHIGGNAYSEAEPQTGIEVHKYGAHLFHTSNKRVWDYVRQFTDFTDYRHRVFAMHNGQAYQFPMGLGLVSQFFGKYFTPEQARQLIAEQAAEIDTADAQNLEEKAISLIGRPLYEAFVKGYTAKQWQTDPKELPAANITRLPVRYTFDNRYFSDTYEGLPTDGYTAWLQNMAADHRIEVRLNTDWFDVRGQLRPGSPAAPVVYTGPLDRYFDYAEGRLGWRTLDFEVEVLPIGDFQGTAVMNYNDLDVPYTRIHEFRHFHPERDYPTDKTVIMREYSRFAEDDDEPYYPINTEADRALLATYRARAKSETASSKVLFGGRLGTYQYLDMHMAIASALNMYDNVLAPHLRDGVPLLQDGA
PrPC TRFRET: inhibitors of human cell surface prion protein PrPC. AID 720596. inhibition, % at 13.8 µM. TR-FRET read-out. P04156. actives 0.43% (n = 370,000); in the data active = inhibition above about 24%; note: 0% = median of the test wells and 100% = reference compound wells
FadD28 FP inh: M. tuberculosis FadD28 bisubstrate binding inhibition; AID 588549; inhibition, % at 12.5 µM; FadD28 bisubstrate probe binding, fluorescence polarization; actives 0.22% (n = 360,000); in the data active = inhibition above about 8.5%, passing the limit was not always enough; inconclusive = no clear call, values can overlap the other calls
PriA SSB inh: blocks PriA binding to SSB C-terminal tail. AlphaScreen SSBct-PriA binding, biotinylated peptide. inhibition, % at 33 µM. actives 0.6% (n = 430,000). AID 1272365; in the data active = inhibition mostly above about 37%, no sharp cut-off; inactive = mostly below about 20%;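 note: plate controls were negative control peptide for no effect and reference peptide for full effect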
PrP UTR cherry: prion 5' UTR mRNA inhibition, cherry-pick retest. shares compounds with PrP UTR inh. actives 48% (n = 1,100). cell-based prion protein 5' UTR reporter, plate reader. inhibition, % at 2.5 µM; in the data active = inhibition above about 54%; inconclusive = no clear call, values can overlap the other calls
* = called active by the depositor; i = inactive; ? = inconclusive; / = not tested or not shown. A selection: hits, their analogues and other compounds. The true share with any hit is near 1.2%.

SMILES	PrP UTR inh	Rv3671c inh	UGM FP inh	PrPC TRFRET	FadD28 FP inh	PriA SSB inh	PrP UTR cherry
Cn1cc(S(=O)(=O)N2CCCN(C(=O)NCc3cccs3)CC2)cn1	/	/	/	/	/	-10.0	/
Cc1ccc(NC2=C(Cl)C(=O)c3ccccc3C2=O)cc1	-59.9	-0.8	-0.5	-6.0	-0.9	11.4	/
O=C(O)Cc1sc(Nc2ccccc2)nc1-c1ccc(Cl)cc1	56.9*	4.3	0.5	-6.9	-0.3	-0.2	-0.6
Cc1cccc(-n2cnc(C(=O)NNC(=O)Nc3ccc(Cl)cc3)c2)n1	/	/	/	/	/	49.2	/
O=C(c1ccc2c3c(cccc13)CC2)C1CCCN(Cc2ccc(OCCO)cc2)C1 (centres undefined)	87.1*	1.0	-0.4	-7.2	-4.6	9.9	-18.1
O=C(Nc1ccc(Br)cc1C(=O)c1ccccc1)c1cc2nc(-c3cccs3)cc(C(F)(F)F)n2n1	/	/	/	/	/	1.0	/
N=c1ccn2c(n1)O[C@H]1[C@@H](CO)[C@H](O)O[C@H]12	52.2*	-4.1	-3.6	-0.1	-0.4	-4.9	37.9
Cn1c(NC2CCCCC2)cc(=O)n(C)c1=O	-27.0	1.5	1.7	-4.4	-2.9	0.6	/
COc1ccccc1NC(=O)c1oc2ccccc2c1NC(=O)c1cc(OC)c(OC)c(OC)c1	56.4*	-3.2	2.3	-0.1	-2.6	-20.3	84.4*
CC(=O)OC1CC(OC2C(O)CC(OC3C(O)CC(OC4CCC5(C)C(CCC6C5CCC5(C)C(C7=CC(=O)OC7)CCC65O)C4)OC3C)OC2C)OC(C)C1OC1OC(CO)C(O)C(O)C1O (centres undefined)	96.2*	/	/	3.9	-0.2	-13.1	89.5*
C(=C\c1ccc2ccccc2n1)/c1ccccc1	57.7*	-3.1	0.0	-9.3	-1.4	-27.5	25.1
CCOc1ncc(NS(=O)(=O)c2ccc(NC(C)=O)cc2)c(OCC)n1	/	/	/	/	/	3.0	/
COc1ccc(CC(=O)Nc2ccc3c(c2)N(C(=O)c2cccs2)CCC3)cc1OC	/	/	/	/	/	5.0	/
COc1ccc(OC)c(C2C=C(c3ccc(C)c(C)c3)Nc3nnnn32)c1 (centres undefined)	68.7*	-2.5	-1.2	2.5	-1.7	-27.9	3.1
O=C1OCC2=C1C(c1ccc(F)cc1)c1cc3c(cc1N2)OCCO3 (centres undefined)	53.6*	/	/	9.5	-1.6	-11.2	87.9*
CC(O)C1C=CC=CC(=O)OC2CC3OC4C5OC5(C)CCC4(COC(=O)C4OC4(C)C(O)CO1)C2(C)C31CO1 (centres undefined)	83.2*	/	/	90.2*	-1.3	/	82.4*
CC(C)(C)c1ccc(NC(=O)N2CCN(c3ccc(-c4ccco4)nn3)CC2)cc1	/	/	/	/	/	1.0	/
O=c1ccc(-c2ccccc2Br)nn1Cc1nc(-c2ccc3c(c2)OCO3)no1	/	/	/	/	/	1.0	/
O=C(NCCCO)C(=O)Nc1ccc(N2CCCS2(=O)=O)cc1	/	/	/	/	/	4.0	/
CN(C)c1ccc2c(c1)OC(N)=C(C#N)C2c1cccc(F)c1 (centres undefined)	66.0*	-7.5	-0.7	/	-0.4	37.4	90.3*
COc1cc(CSc2nnc(-c3ccncc3)o2)cc(OC)c1	/	/	/	/	/	-7.0	/
COc1ccc(S(=O)(=O)N2c3cc(Cl)ccc3Oc3nc4ccccc4nc32)cc1	71.1*	-2.5	-2.7	-1.7	-3.6	6.2	88.4*
COc1ccccc1NC(=O)C(=O)NCCc1ccc(N(C)C)cc1	/	/	/	/	/	-9.0	/
O=S(=O)(Nc1ccncc1)c1ccc(I)cc1	/	/	/	/	/	-5.0	/
COc1ccc(C(=O)CC(=O)c2ccc(C(C)(C)C)cc2)cc1	57.0*	/	/	0.2	-2.5	-12.2	-10.6
SMILES	PrP UTR inh	Rv3671c inh	UGM FP inh	PrPC TRFRET	FadD28 FP inh	PriA SSB inh	PrP UTR cherry
COc1cccc(/C=C2\Oc3cc(OCC(=O)N4CCC[C@H]4C(=O)O)ccc3C2=O)c1	-12.7	-12.5	1.8	-47.3	-4.2	-5.8	/
CCCCCCCn1c(=N)n(CC(O)c2ccco2)c2ccccc21 (centres undefined)	1.1	2.0	1.1	0.9	-1.4	-8.8	/
Cc1cc(NC(=O)CSc2nnc(-c3ccco3)n2C)no1	88.0*	-8.4	-4.8	-5.2	-1.9	-11.1	7.4
Cn1cc(/C=N/n2cnc3scc(-c4ccc(Cl)cc4)c3c2=O)c2ccccc21	57.1*	-11.2	0.0	0.7	-1.5	/	91.3*
CN(C(=O)c1cc2ccccc2oc1=O)C1(C)CCS(=O)(=O)C1 (centres undefined)	81.3*	2.6	-0.6	0.5	-0.7	-7.4	-4.4
CCOC(=O)C1CCN(c2ccc([N+](=O)[O-])c(C(C)=O)c2)CC1	1.1	5.6	1.8	-16.7	-1.3	-18.2	/
Cc1ccc(S(=O)(=O)N2CCN(C(=O)N(C)C)CC2)cc1	61.6*	-4.7	-3.4	-1.4	-2.4	-6.0	-58.0
COc1ccc(-c2ccnc3cc(C(=O)O)nn23)cc1	84.1*	4.0	1.2	-34.2	-3.4	-7.3	-9.2
CCC1(OC(=O)CN)C(=O)OCc2c1cc1n(c2=O)Cc2cc3ccccc3nc2-1 (centres undefined)	82.5*	0.3	2.0	/	-2.4	-2.9	88.1*
COCCn1c(C)cc(C2=NNC(=Nc3ccc(Cl)cc3Cl)SC2)c1C	-20.1	-2.2	2.7	-2.0	-3.5	6.5	/
Cc1ccccc1C(=O)N1CCN(c2ccc(NC(=O)c3cccnc3)cc2)CC1	12.0	1.3	-0.3	10.4	0.7	-2.0	/
Cc1cc(C2CCCCC2)n(O)c(=O)c1	68.9*	-4.0	-0.4	8.0	-0.1	-11.8	32.0
Cc1ccc(C(=O)N2C3C=CC(C3)C2(C(F)(F)F)C(F)(F)F)cc1 (centres undefined)	85.9*	-5.5	0.9	1.4	0.4	-16.7	-12.4
CCCN1CCCc2cc(CCNS(=O)(=O)c3cc(C)c(OC)c(C)c3)ccc21	/	/	/	/	/	63.0	/
COc1cc(C2CC(=O)NC(SCC(=O)Nc3nccs3)=C2C#N)cc(OC)c1OC (centres undefined)	/	/	/	/	/	0.0	/
C/C=C(/C)C(=O)Nc1cccc(C2=NOC3(C2)C[C@@H](C(N)=O)N(C(=O)[C@H]2CCC(=O)N2)C3)c1 (some centres undefined)	-13.5	4.5	-0.8	1.8	0.3	-5.2	/
COc1ccc(C(=O)NCCCNC(=O)c2cc3ccccc3[nH]2)cc1OC	78.2*	-2.9	-1.5	2.0	-2.0	-6.5	-7.6
COC1=C(C)C(=O)C2=C(C1=O)C1C3CC4=C(C(=O)C(OC)=C(C)C4=O)C(CNC(=O)C(C)=O)N3C(C#N)C(C2)N1C (centres undefined)	93.8*	/	/	0.8	0.1	12.0	97.4*
O=C1c2ccccc2C(=O)C1c1ccnc2ccccc12	57.7*	-24.8	-0.6	-11.8	0.1	-6.7	40.5
CC(=O)OC(C)(C)/C=C/C(=O)C(C)(O)C1C(O)CC2(C)C3CC=C4C(CC(O)C(=O)C4(C)C)C3(C)C(=O)CC12C (centres undefined)	80.5*	/	/	33.6*	-2.5	-3.4	90.4*
CCc1c2c(nc3ccc(OC(=O)N4CCC(N5CCCCC5)CC4)cc13)-c1cc3c(c(=O)n1C2)COC(=O)[C@]3(O)CC	64.6*	-7.1	2.0	-5.5	-1.2	14.9	73.5*
CC(C)CS(=O)(=O)C1CCN(C(=O)c2ccccc2Cl)CC1	/	/	/	/	/	-7.0	/
CCc1ccc(S(=O)(=O)N2CCC(Oc3cc(C)n(C)c(=O)c3)CC2)s1	/	/	/	/	/	-9.0	/

Screens deposited in PubChem BioAssay by several laboratories.
